# Results filed as inconclusive are left out. Active and inactive are the calls of the source. Rule for the calls, unless noted: active = hit-call score of the fitted dose curve at least 0.9, where 1 is the maximum; inconclusive = response in the unintended direction; inactive = score below 0.9.
# How the values were obtained:
# [1] = target: Bile acid receptor (Homo sapiens) (UniProt Q96RI1); assay: OT_FXR_FXRSRC1_1440: Odyssey Thera (OT) 24-hour HEK293T Protein-Complementation Assay for Farnesoid X receptor/SRC-1 Co-activator (AID 2283384)
# In short: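 Protein-fragment complementation: FXR and SRC-1 fused to reporter fragments that reassemble on interaction, read by fluorescence intensity. Human HEK293T cells measured 24 h post-dose; positive-direction fit versus DMSO.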
# [2] = target: Bile acid receptor (Homo sapiens) (UniProt Q96RI1); assay: ATG_IR1_CIS: Attagene CIS-FACTORIAL HepG2 Assay for human Nuclear Receptor Subfamily 1 Group H Member 4 (NR1H4), IR1 submotif (AID 2282946; active = hit-call score of the fitted dose curve at least 0.9, where 1 is the maximum; inactive = score below 0.9); conditions: IR1 reporter transcription, actives raise or lower the signal
# In short: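 Fluorescence of capillary-separated, HpaI-digested RT-PCR reporter products gave IR1-element mRNA induction in HepG2 cells 24 h after dosing. Endogenous transcription factors drove the cis-regulated reporters; activity was fitted bidirectionally against DMSO.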
# [3] = target: human Phosphodiesterase 10 (PDE10), PDE10A (gene 10846) (UniProt Q9Y233); assay: NVS_ENZ_hPDE10: NovaScreen (NVS) Enzymatic Assay for human Phosphodiesterase 10 (PDE10) (AID 2283195)
# In short: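 Biochemical single-readout PDE10A assay, cell-free, extracted protein. Compounds first screened at 25 uM in duplicate, hits then titrated to 50 uM max. Activity measured after 1 h; loss-of-signal fitted against DMSO negative control.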
# [4] = read-out: Interleukin-8 (IL8), CXCL8 (gene 3576); assay: BSK_MyoF_IL8: BioMAP Diversity Plus: MyoF Assay for Interleukin-8 (IL8) Biomarker Activity (AID 2284261; active = hit-call score of the fitted dose curve at least 0.9, where 1 is the maximum; inactive = score below 0.9); conditions: primary human lung fibroblasts
# In short: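 Lung fibroblasts (human primary) → chemical exposure → 24 h → IL-8 measured by ELISA. Signal increase scored versus DMSO control.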
# Decorin, DCN (gene 1634) = assay: BSK_MyoF_Decorin: BioMAP Diversity Plus: MyoF Assay for Decorin Biomarker Activity (AID 2284265; active = hit-call score of the fitted dose curve at least 0.9, where 1 is the maximum; inactive = score below 0.9); conditions: primary human lung fibroblasts
# In short: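 ELISA readout of decorin, 24 h post-dosing; primary human lung fibroblast (MyoF) culture; gain-of-signal fit vs DMSO baseline.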
# [5] = BSK_MyoF_SRB: Viability Assessment in the BioMAP Diversity Plus: MyoF Assay (AID 2284267; active = hit-call score of the fitted dose curve at least 0.9, where 1 is the maximum; inactive = score below 0.9;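 note: total protein by SRB absorbance in parallel cultures as cytotoxicity measure; cells assessed 24 h after compound addition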); conditions: primary human lung fibroblasts
# In short: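 Cytotoxicity read-out: after 10% TCA fixation, parallel human lung fibroblast cultures were stained with 0.1% SRB at 24 h post-dosing and read at 560 nm; DMSO served as baseline.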
# [6] = read-out: Matrix Metallopeptidase 1 (MMP1), MMP1 (gene 4312); assay: BSK_MyoF_MMP1: BioMAP Diversity Plus: MyoF Assay for Matrix Metallopeptidase 1 (MMP1) Biomarker Activity (AID 2284268; active = hit-call score of the fitted dose curve at least 0.9, where 1 is the maximum; inactive = score below 0.9); conditions: primary human lung fibroblasts
# In short: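 Cells: human lung fibroblasts. Exposure: 24 h chemical dosing. Detection: ELISA for MMP1. Analysis: upward fitting against DMSO negative control.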
# [7] = read-out: TIMP metallopeptidase inhibitor 1 (TIMP1), TIMP1 (gene 7076); assay: BSK_MyoF_TIMP1: BioMAP Diversity Plus: MyoF Assay for TIMP metallopeptidase inhibitor 1 (TIMP1) Biomarker Activity (AID 2284269; active = hit-call score of the fitted dose curve at least 0.9, where 1 is the maximum; inactive = score below 0.9); conditions: primary human lung fibroblasts
# In short: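 Primary human lung fibroblasts, MyoF multiplex system; chemical exposure 24 h; TIMP-1 by ELISA; positive fitting direction vs DMSO control.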
# [8] = CCTE_Padilla_ZF_Score.General: CCTE's 144 Hour Post-fertilization zebrafish Assay Score for General Malformation, Padilla Lab (AID 2284411; active = hit-call score of the fitted dose curve at least 0.9, where 1 is the maximum; inactive = score below 0.9)
# In short: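 Malformation, death and hatching were scored at 6 dpf by two blinded observers under a stereo microscope. Embryos were dosed singly from 6-8 hpf in sealed plates of 10% Hanks' at 26C and rinsed on 5 dpf; DMSO baseline.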
# [9] = target: Peroxisome proliferator-activated receptor gamma (Homo sapiens) (UniProt P37231); assay: ATG_PPARg_TRANS: Attagene TRANS-FACTORIAL HepG2 Assay for human Peroxisome Proliferator-activated Receptor-gamma (PPARg) (AID 2283007)
# In short: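 Transient transfection of HepG2 with GAL4-UAS-driven reporter units; chemical dosing 24 h; total RNA → oligo(dT) RT → PCR with reporter primers → 6-FAM primer extension → HpaI digest 2 h 37 C → capillary electrophoresis. Positive direction vs DMSO.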
# [10] = target: human Norepinephrine Transporter (NET), SLC6A2 (gene 6530) (UniProt P23975); assay: NVS_TR_hNET: NovaScreen (NVS) Transporter Assay for human Norepinephrine Transporter (NET) (AID 2283377);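 note: cell-free membrane protein extracted from CHO cells expressing human NET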;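 for AC50: displacement of radioligand from human NET seen as loss of scintillation signal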
# In short: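 CHO cell extracts expressing the transporter; tritiated or iodinated tracer displaced competitively; filtration plus scintillation readout at 1 h. Single-point duplicates at 25 uM, concentration series for follow-up; activity = signal drop relative to DMSO.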
# [11] = CCTE_Deisenroth_AIME_384WELL_CTox_Inactive: Cytotoxicity Assessment (CTOX) in CCTE's 384-well Estrogen Receptor Transactivation Assay without AIME metabolic competence (metabolism negative), Deisenroth Lab (AID 2284039);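 note: cell viability via live-cell protease substrate cleaved to fluorescent probe; cells exposed 24 h to medium preincubated 2 h with alginate-water beads without S9; loss of fluorescence signal means loss of viability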
# In short: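 VM7Luc4E2 human breast cells received conditioned medium from a 2 h incubation of chemical with alginate-water microspheres (no S9), then were exposed 24 h. Viability was read as protease-substrate cleavage to a fluorescent probe; loss of signal was fitted bidirectionally over 0.002–200 uM.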
# [12] = system: Thyroperoxidase (TPO), gene 54314; assay: CCTE_Simmons_AUR_rTPO: CCTE's Amplex UltraRed Assay for Thyroperoxidase (TPO) Inhibition, Simmons Lab (AID 2283662);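 note: potency for loss of signal meaning inhibition of peroxidase activity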
# In short: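 Rat thyroid microsomal TPO + 25 uM AUR in 200 mM K phosphate; cpd 5 nM–87.5 uM [final], 8 conc, 0.5% DMSO; 300 uM H2O2 starts rxn; 37C dark 30 min; endpoint FI 544/590 nm; n=3.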
# SERPINA7 (gene 6906) = assay: CCTE_GLTED_hTBG: CCTE's human Thyroxine-binding Globulin (TBG) Inhibition Assay, Great Lakes Toxicology and Ecology Division (GLTED) Lab (AID 2284343);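 note: active chemicals lower fluorescence versus DMSO baseline by displacing probe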
# In short: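 Cell-free displacement of the fluorescent probe ANSA from human thyroxine-binding globulin after 2 h exposure. Read-out at ex 380/em 475 nm; DMSO baseline.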
# TTR (gene 7276) = assay: CCTE_GLTED_hTTR_0.125uM: CCTE's human Transthyretin (hTTR) Inhibition Assay, with 0.125uM TTR, Great Lakes Toxicology and Ecology Division (GLTED) Lab (AID 2284431; active = hit-call score of the fitted dose curve at least 0.9, where 1 is the maximum; inactive = score below 0.9;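 note: hits lower the fluorescence signal relative to DMSO baseline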)
# In short: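 TTR 0.125uM + test chemical, 2 h; ANSA probe displacement; ex 380/em 475 fluorescence; signal loss vs DMSO control.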
# [13] = target: human RAR-related Orphan Receptor gamma (RORg), RORC (gene 6097) (UniProt P51449); assay: ATG_RORg_TRANS: Attagene TRANS-FACTORIAL HepG2 Assay for human RAR-related Orphan Receptor gamma (RORg) (AID 2283011)
# In short: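 Transient MRTU transfection of HepG2 (TRANS format, exogenous NR-Gal4 chimera). 24 h dosing. Total RNA → oligo(dT) RT → PCR → 6-FAM labelling → HpaI cut → CE. Gain vs DMSO.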
# [14] = target: Bile acid receptor (Homo sapiens) (UniProt Q96RI1); assay: OT_FXR_FXRSRC1_0480: Odyssey Thera (OT) 8-hour HEK293T Protein-Complementation Assay for Farnesoid X receptor/SRC-1 Co-activator (AID 2283383)
# In short: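 Binding of FXR to coactivator SRC-1 was read as fluorescence from a reconstituted split reporter in HEK293T cells, 8 h after chemical addition. Only increases in signal versus DMSO were fit.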
# [15] = target: human Ephrin type-A Receptor 1 (EphA1), EPHA1 (gene 2041) (UniProt P21709); assay: NVS_ENZ_hEphA1: NovaScreen (NVS) Enzymatic Assay for human Ephrin type-A Receptor 1 (EphA1) (AID 2283158);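 note: activity is signal loss versus DMSO meaning EphA1 kinase inhibition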
# In short: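 Recombinant kinase, fluorescent substrate, mobility-shift separation, fluorescence read at 1 h. Single-point duplicates at 25 uM; hits (e.g., ≥30% inhibition) run singleton concentration-response, max 50 uM. DMSO = negative control/baseline.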
# [16] = target: Peroxisome proliferator-activated receptor gamma (Homo sapiens) (UniProt P37231); assay: NVS_NR_hPPARg: NovaScreen (NVS) Nuclear Receptor Binding Assay for human Peroxisome Proliferator-activated Receptor gamma (PPARg) (AID 2283370)
# In short: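 FP read-out, 2 h post-dose, cell-free extracted receptor protein. Signal loss vs DMSO negative control = binding activity. Single-conc duplicate HTS at 25 uM; concentration-response follow-up for actives.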
# [17] = target: rat Thyrotropin Releasing Hormone Receptor (TRH), Trhr (gene 25570) (UniProt Q01717); assay: NVS_GPCR_rTRH: NovaScreen (NVS) G Protein-Coupled Receptor Assay for rat Thyrotropin Releasing Hormone Receptor (TRH) (AID 2283329);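 note: hit means lower bound tracer signal versus DMSO baseline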
# In short: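 Cell-free radioligand binding on rat forebrain membranes; bound tracer measured by filter-based scintillation counting 4 hours after dosing. Loss of signal versus DMSO baseline indicates displacement; primary screen at 25 uM in duplicate, actives then run in concentration series.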
# Sequence of human Phosphodiesterase 10 (PDE10), PDE10A (gene 10846) (Q9Y233 whole entry, looked up): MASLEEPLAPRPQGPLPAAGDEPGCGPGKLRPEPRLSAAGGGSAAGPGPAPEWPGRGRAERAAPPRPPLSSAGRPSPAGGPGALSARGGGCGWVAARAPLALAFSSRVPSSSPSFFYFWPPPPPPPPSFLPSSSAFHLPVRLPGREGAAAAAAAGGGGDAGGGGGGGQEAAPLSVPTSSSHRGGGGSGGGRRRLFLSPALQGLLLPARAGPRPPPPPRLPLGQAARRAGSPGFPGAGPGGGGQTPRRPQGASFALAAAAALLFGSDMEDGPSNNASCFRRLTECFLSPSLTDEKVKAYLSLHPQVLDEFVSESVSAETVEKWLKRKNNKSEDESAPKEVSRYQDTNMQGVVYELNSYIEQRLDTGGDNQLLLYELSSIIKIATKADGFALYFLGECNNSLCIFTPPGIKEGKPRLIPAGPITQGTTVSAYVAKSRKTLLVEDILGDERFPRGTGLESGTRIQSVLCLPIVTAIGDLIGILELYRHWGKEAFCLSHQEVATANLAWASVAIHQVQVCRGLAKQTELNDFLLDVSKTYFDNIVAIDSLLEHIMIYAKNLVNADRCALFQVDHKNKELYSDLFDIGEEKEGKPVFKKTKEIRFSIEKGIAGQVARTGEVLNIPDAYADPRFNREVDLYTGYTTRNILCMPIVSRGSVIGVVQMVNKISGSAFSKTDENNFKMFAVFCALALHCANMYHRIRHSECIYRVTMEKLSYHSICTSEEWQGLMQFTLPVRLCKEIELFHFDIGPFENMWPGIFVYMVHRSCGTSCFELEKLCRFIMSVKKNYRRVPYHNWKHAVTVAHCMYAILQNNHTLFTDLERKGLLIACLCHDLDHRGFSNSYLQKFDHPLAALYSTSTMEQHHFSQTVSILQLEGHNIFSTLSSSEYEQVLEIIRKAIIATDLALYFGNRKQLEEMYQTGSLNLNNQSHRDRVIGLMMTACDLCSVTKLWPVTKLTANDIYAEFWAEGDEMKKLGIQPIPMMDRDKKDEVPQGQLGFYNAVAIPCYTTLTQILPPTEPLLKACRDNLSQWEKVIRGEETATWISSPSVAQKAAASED
# Sequence of human Norepinephrine Transporter (NET), SLC6A2 (gene 6530) (P23975 whole entry, looked up): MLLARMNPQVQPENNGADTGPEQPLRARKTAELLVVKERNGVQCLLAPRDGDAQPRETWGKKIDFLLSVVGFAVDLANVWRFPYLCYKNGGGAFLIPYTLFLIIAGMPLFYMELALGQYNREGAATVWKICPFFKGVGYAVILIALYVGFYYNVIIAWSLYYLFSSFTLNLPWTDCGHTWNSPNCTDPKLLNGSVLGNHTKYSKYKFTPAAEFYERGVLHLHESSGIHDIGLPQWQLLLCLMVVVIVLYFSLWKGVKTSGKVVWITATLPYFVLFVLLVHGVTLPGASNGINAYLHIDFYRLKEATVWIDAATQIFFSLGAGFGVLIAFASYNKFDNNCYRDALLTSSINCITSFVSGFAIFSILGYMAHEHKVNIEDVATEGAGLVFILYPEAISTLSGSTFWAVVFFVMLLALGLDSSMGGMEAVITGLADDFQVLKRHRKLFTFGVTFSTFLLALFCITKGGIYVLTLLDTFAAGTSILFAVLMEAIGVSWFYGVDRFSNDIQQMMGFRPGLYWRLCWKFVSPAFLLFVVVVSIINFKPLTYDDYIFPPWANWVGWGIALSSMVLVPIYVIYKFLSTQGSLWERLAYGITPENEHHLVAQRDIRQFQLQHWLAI
# Sequence of Bile acid receptor (Homo sapiens) (Q96RI1 whole entry, looked up, the tested form may be a part): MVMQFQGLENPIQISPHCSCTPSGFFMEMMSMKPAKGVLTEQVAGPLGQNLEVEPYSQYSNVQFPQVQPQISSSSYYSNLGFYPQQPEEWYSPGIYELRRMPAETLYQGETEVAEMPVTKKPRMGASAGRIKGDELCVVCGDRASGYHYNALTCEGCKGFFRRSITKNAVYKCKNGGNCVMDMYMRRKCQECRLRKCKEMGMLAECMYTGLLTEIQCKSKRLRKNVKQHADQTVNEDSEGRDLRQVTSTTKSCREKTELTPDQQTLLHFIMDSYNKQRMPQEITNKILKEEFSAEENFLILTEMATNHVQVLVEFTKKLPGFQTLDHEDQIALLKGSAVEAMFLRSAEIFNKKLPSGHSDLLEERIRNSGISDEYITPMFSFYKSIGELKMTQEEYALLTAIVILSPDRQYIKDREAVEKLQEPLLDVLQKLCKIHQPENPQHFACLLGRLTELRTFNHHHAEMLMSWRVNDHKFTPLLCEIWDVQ
# Sequence of Peroxisome proliferator-activated receptor gamma (Homo sapiens) (P37231 whole entry, looked up, the tested form may be a part): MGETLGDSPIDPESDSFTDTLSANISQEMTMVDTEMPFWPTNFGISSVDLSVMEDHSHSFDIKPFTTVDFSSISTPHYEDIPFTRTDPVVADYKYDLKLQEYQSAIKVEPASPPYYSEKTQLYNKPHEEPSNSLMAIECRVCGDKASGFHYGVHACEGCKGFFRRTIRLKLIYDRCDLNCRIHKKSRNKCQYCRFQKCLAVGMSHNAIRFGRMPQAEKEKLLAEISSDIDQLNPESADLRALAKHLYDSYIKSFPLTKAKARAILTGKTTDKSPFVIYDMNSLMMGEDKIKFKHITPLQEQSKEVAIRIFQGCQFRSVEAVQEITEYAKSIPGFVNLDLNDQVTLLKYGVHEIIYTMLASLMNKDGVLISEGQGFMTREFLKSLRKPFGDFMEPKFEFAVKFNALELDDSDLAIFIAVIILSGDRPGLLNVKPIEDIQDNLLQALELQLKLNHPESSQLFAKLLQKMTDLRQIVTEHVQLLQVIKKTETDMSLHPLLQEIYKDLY
# Sequence of rat Thyrotropin Releasing Hormone Receptor (TRH), Trhr (gene 25570) (Q01717 whole entry, looked up): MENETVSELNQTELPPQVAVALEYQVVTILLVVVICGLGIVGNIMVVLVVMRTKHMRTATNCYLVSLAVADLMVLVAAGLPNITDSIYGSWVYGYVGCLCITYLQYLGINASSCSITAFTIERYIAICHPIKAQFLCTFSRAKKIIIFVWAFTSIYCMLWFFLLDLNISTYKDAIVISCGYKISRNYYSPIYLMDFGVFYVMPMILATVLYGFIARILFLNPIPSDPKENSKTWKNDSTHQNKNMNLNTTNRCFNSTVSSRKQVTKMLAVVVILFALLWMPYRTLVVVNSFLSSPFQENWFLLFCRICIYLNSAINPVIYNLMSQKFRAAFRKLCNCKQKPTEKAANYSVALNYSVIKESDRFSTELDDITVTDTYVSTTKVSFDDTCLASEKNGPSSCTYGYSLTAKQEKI
# Sequence of human Ephrin type-A Receptor 1 (EphA1), EPHA1 (gene 2041) (P21709 whole entry, looked up): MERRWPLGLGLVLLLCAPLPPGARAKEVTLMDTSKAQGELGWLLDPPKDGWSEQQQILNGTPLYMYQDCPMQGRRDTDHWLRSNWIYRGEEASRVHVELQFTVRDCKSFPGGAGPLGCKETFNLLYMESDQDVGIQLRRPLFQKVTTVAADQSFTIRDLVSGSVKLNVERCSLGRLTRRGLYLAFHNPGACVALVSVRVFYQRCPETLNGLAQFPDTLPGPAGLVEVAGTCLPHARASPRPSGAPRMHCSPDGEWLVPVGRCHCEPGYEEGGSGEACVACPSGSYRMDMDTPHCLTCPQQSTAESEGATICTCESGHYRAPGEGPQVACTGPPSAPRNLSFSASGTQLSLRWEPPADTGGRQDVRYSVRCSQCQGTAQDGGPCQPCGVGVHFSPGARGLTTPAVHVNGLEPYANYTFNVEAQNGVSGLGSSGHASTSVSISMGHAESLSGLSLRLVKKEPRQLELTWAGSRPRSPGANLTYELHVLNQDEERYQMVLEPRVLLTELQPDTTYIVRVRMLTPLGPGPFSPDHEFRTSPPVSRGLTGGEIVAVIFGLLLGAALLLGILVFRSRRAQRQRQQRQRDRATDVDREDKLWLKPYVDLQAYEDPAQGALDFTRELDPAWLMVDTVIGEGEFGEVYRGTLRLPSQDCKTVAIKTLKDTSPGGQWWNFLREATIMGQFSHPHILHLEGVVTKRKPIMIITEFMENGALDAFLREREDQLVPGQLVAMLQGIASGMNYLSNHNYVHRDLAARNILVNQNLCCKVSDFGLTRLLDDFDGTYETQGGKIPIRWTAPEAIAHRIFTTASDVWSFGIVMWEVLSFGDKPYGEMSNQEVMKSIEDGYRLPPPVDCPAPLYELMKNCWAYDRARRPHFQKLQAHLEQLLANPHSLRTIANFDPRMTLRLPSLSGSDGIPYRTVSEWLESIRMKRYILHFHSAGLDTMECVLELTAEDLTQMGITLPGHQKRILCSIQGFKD
# Sequence of human RAR-related Orphan Receptor gamma (RORg), RORC (gene 6097) (P51449 whole entry, looked up, the tested form may be a part): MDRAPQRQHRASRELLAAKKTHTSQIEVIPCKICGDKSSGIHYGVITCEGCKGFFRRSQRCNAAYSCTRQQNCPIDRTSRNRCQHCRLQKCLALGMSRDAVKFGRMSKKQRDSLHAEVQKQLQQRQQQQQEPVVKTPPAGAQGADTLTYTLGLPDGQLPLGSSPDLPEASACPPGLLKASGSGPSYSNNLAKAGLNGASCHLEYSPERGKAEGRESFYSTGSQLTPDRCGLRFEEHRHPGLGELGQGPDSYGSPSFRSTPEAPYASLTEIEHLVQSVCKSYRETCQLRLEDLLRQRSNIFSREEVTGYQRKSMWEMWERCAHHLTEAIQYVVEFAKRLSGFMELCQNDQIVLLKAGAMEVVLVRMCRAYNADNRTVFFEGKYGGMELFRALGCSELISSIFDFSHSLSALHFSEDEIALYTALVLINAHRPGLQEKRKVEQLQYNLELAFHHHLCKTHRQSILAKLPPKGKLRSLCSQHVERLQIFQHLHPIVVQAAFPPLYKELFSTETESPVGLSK
smiles,measurement,setting,value
O=C1NC(=O)C2CC=CCC12 (stereo not given),outcome,[1],inactive
NC(N)=Nc1nc(CSCCC(N)=NS(N)(=O)=O)cs1,outcome,[2],inactive
CC(C)CC(=O)CC(C)CC(C)C (stereo not given),outcome,[3],inactive
same,outcome,[4],inactive
same,outcome,"Decorin, DCN (gene 1634)",inactive
same,outcome,[5],inactive
same,outcome,[6],inactive
same,outcome,[7],inactive
same,outcome,[8],inactive
O=[N+]([O-])c1ccccc1C(F)(F)F,outcome,[9],inactive
CCCCCCCCCCCCCCCCCC[N+](C)(C)C,AC50,[9],32.7 µM (active)
same,AC50,[3],1.71 µM (active)
same,AC50,[10],2.93 µM (active)
same,AC50,[4],8.89 µM (active)
same,outcome,"Decorin, DCN (gene 1634)",inactive
same,AC50,[5],3.6 µM (active)
same,AC50,[6],1.24 µM (active)
same,AC50,[7],8.13 µM (active)
same,outcome,[8],inactive
NC(=O)c1ccc([N+](=O)[O-])cc1Cl,outcome,[9],inactive
CC/C=C\CCO,outcome,[1],inactive
same,outcome,[11],inactive
Sc1nc2ccccc2s1,outcome,[2],inactive
same,outcome,[1],inactive
same,AC50,[12],1.42 µM (active)
same,outcome,[4],inactive
same,outcome,"Decorin, DCN (gene 1634)",inactive
same,outcome,[5],inactive
same,outcome,[6],inactive
same,outcome,[7],inactive
same,AC50,SERPINA7 (gene 6906),50 µM (active)
same,AC50,[8],5.5 µM (active)
same,AC50,TTR (gene 7276),9.1 µM (active)
CC1(C)S[C@@H]2[C@H](NC(=O)[C@H](N)c3ccccc3)C(=O)N2[C@H]1C(=O)O,outcome,[13],inactive
CCCCOC(=O)COc1ccc(Cl)cc1Cl,outcome,[14],inactive
same,outcome,[11],inactive
same,AC50,SERPINA7 (gene 6906),9.59 µM (active)
CCCCC(CC)COC(=O)CS (stereo not given),AC50,[12],25.6 µM (active)
O=C(OCc1ccccc1)c1ccccc1,outcome,[9],inactive
same,outcome,[14],inactive
same,AC50,TTR (gene 7276),20.7 µM (active)
CCCCCCCCCCC1CO1 (stereo not given),outcome,[4],inactive
same,AC50,"Decorin, DCN (gene 1634)",24.7 µM (active)
same,AC50,[5],35.2 µM (active)
same,AC50,[6],3.97 µM (active)
same,AC50,[7],32.3 µM (active)
COC(=O)c1ccccc1,outcome,[3],inactive
C/C=C(\C)C(=O)OCC/C=C\CC,outcome,[13],inactive
COc1ccccc1OCC(O)CO (stereo not given),outcome,[15],inactive
same,AC50,[3],25 µM (active)
C1=CCC=C1,outcome,[11],inactive
CCO[Si](CCCN)(OCC)OCC,outcome,[2],inactive
same,outcome,[1],inactive
CC1=NN(c2cc(Cl)c(S(=O)(=O)O)cc2Cl)C(=O)C1N=Nc1ccc(S(=O)(=O)O)cc1 (stereo not given),AC50,SERPINA7 (gene 6906),39.4 µM (active)
same,AC50,TTR (gene 7276),18.8 µM (active)
COc1ccc2ccccc2c1,AC50,[10],25 µM (active)
Cc1cccnc1,outcome,[9],inactive
same,outcome,[16],inactive
same,outcome,[4],inactive
same,outcome,"Decorin, DCN (gene 1634)",inactive
same,outcome,[5],inactive
same,outcome,[6],inactive
same,outcome,[7],inactive
same,outcome,[8],inactive
COC(=O)[C@]1(C)CCC[C@@]2(C)[C@H]1CC=C1C=C(C(C)C)CC[C@@H]12,outcome,[17],inactive
same,AC50,[14],12.7 µM (active)
same,AC50,[1],12.8 µM (active)
same,outcome,[11],inactive
N#CCN(CC#N)CCN(CC#N)CC#N,outcome,[15],inactive
same,AC50,[3],12.1 µM (active)
CCCCCC[C@@H](O)C/C=C\CCCCCCCC(=O)O,outcome,[17],inactive
same,AC50,[16],15.1 µM (active)
same,AC50,[14],74.3 µM (active)
same,outcome,[1],inactive
same,AC50,SERPINA7 (gene 6906),41.4 µM (active)
same,AC50,TTR (gene 7276),10.8 µM (active)
NC(=O)c1ccc(N)cc1,outcome,[2],inactive
O=C(C1CCCCC1)N1CC(=O)N2CCc3ccccc3C2C1 (stereo not given),outcome,[9],inactive
CN(C)CCC(c1ccc(Cl)cc1)c1ccccn1 (stereo not given),AC50,[10],7.29 µM (active)
same,outcome,[4],inactive
same,outcome,"Decorin, DCN (gene 1634)",inactive
same,outcome,[5],inactive
same,outcome,[6],inactive
same,outcome,[7],inactive
same,outcome,[8],inactive
CCOC(=O)CC(=O)OCC,outcome,[2],inactive
same,outcome,[14],inactive
O=C1NC(=O)[C@@H]2CC=CC[C@H]12,outcome,[10],inactive
O=C(O)Cc1c[nH]c2ccccc12,outcome,[2],inactive
c1ccc(CNc2ncnc3nc[nH]c23)cc1,outcome,[1],inactive

# Source: PubChem BioAssay (EPA / NIEHS)
